According to PubChem BioAssay (NCI):
Several values for one entry are separate records, joined by “and”; a condition that tells them apart may be missing. Equal values may be shown once. The panel holds about 83,000 compounds, 20% with a hit somewhere; the sample as a whole holds those more often.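 Treatment: one concentration, 48 hours, 96-well format. Scoring: percent growth, with anything below 10 considered active.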 Activity calls are given as the source filed them.

How the values were obtained:
Test in all cases: NCI-60 one-dose screen, 48 h (100 = growth as untreated, 0 = no growth, -100 = all killed)
Details in all cases: 10 µM unless noted
HCT-15 colon = tested on: HCT-15 colon
HT29 colon = tested on: HT29 colon
SNB-19 CNS = tested on: SNB-19 CNS
U251 CNS = tested on: U251 CNS
PC-3 prostate = tested on: PC-3 prostate
SK-MEL-5 melanoma = tested on: SK-MEL-5 melanoma
UACC-62 melanoma = tested on: UACC-62 melanoma
LOX IMVI melanoma = tested on: LOX IMVI melanoma
SK-MEL-28 melanoma = tested on: SK-MEL-28 melanoma
SNB-75 CNS = tested on: SNB-75 CNS

Measured: growth

O=C(N=C1C(=O)C2(CCCCC2)C2(N=C(c3ccccc3)OC2=O)C12CCCCC2)c1ccccc1 (stereo not drawn)
inactive: HCT-15 colon 62.3% | HT29 colon 51.5% | SNB-19 CNS 71.5% | U251 CNS 59.6% | PC-3 prostate 42.8% | SK-MEL-5 melanoma 64.6% | UACC-62 melanoma 58.6% | LOX IMVI melanoma 71.5% | SK-MEL-28 melanoma 84.5%

O=[N+]([O-])c1ccc(NC2CCCCC2)nc1
inactive: HCT-15 colon 106% and 102% | HT29 colon 106% and 104% | SNB-75 CNS 102% and 96.9% | SNB-19 CNS 103% and 108% | U251 CNS 107% and 101% | SK-MEL-5 melanoma 112% and 106% | UACC-62 melanoma 104% and 92.2% | LOX IMVI melanoma 94% | SK-MEL-28 melanoma 128% and 111%

Cc1c(O)nc(N)[nH]c1=O
inactive: HCT-15 colon 106% | HT29 colon 106% | SNB-75 CNS 102% | SNB-19 CNS 108% | U251 CNS 100% | SK-MEL-5 melanoma 113% | UACC-62 melanoma 100% | LOX IMVI melanoma 99.4% | SK-MEL-28 melanoma 110%

C(#CCN1CCOCC1)CCCN1CCOCC1
inactive: HCT-15 colon 91% and 99.6% | HT29 colon 106% and 105% | SNB-19 CNS 107% and 108% | U251 CNS 102% and 98.7% | PC-3 prostate 99.9% and 93.2% | SK-MEL-5 melanoma 101% and 104% | UACC-62 melanoma 96.3% and 96.5% | LOX IMVI melanoma 102% and 99.6% | SK-MEL-28 melanoma 107% and 110%

O=C(O)c1ccc2c3ccc(C(=O)O)c4c(C(=O)O)ccc(c5ccc(C(=O)O)c1c25)c43
inactive: HCT-15 colon 108% | HT29 colon 111% | SNB-19 CNS 96.8% | U251 CNS 106% | PC-3 prostate 101% | SK-MEL-5 melanoma 102% | UACC-62 melanoma 90.9% | LOX IMVI melanoma 92.7% | SK-MEL-28 melanoma 112%

CC1(CO)CCCC1NCCNC1CCCC1(C)CO (stereo not drawn)
inactive: HCT-15 colon 96.8% and 99% | HT29 colon 91.3% and 103% | SNB-75 CNS 84.7% and 97.9% | SNB-19 CNS 102% and 103% | U251 CNS 106% | SK-MEL-5 melanoma 99.7% and 101% | UACC-62 melanoma 99% and 102% | LOX IMVI melanoma 98.8% | SK-MEL-28 melanoma 104% and 108%

CCc1ccc(OC(=O)CCl)cc1
inactive: HCT-15 colon 107% | HT29 colon 107% | SNB-75 CNS 89.7% | SNB-19 CNS 108% | U251 CNS 97% | SK-MEL-5 melanoma 105% | UACC-62 melanoma 106% | LOX IMVI melanoma 93.3% | SK-MEL-28 melanoma 98.4%

Cc1cc2nc3ccc(=[N+](C)C)cc-3sc2cc1N
-31.9% (active) and 23.3% (inactive): UACC-62 melanoma
-9.76% (active) and 20.1% (inactive): SK-MEL-28 melanoma
3.91% (active) and 19.4% (inactive): HT29 colon
active: HCT-15 colon 8.48% and 7.46% | SNB-19 CNS -17.2% and -4.45% | U251 CNS 1.01% and -31% | PC-3 prostate -1.87% and -5.43% | SK-MEL-5 melanoma -92.2% and -90.1% | LOX IMVI melanoma -19.1% and -29.2%

CCOC(=O)C1=CC(=O)CC(C)(C)O1
inactive: HCT-15 colon 101% and 103% | HT29 colon 92.6% and 101% | SNB-75 CNS 116% | SNB-19 CNS 104% and 109% | U251 CNS 104% and 99.9% | SK-MEL-5 melanoma 112% | UACC-62 melanoma 104% and 106% | LOX IMVI melanoma 103% and 107% | SK-MEL-28 melanoma 119% and 120%

N=C(N=C(N)N)N1CCOCC1
inactive: HCT-15 colon 101% and 94.5% | HT29 colon 104% and 111% | SNB-19 CNS 110% and 99.1% | U251 CNS 101% and 103% | PC-3 prostate 93.7% and 94.5% | SK-MEL-5 melanoma 96.1% and 98% | UACC-62 melanoma 105% and 100% | LOX IMVI melanoma 102% and 93.2% | SK-MEL-28 melanoma 99.5% and 103%

COC(=O)CCOc1ccccc1
inactive: HCT-15 colon 101% | HT29 colon 97.9% | SNB-19 CNS 99.5% | U251 CNS 96% | PC-3 prostate 85.3% | SK-MEL-5 melanoma 95.5% | UACC-62 melanoma 99% | LOX IMVI melanoma 91.3% | SK-MEL-28 melanoma 123%

O=P(O)(O)OC1C(OP(=O)(O)O)C(OP(=O)(O)O)C(OP(=O)(O)O)C(OP(=O)(O)O)C1OP(=O)(O)O.[Cu+2] (stereo not drawn)
inactive: HCT-15 colon 102% | HT29 colon 96.5% | SNB-19 CNS 106% | U251 CNS 32.6% | PC-3 prostate 105% | UACC-62 melanoma 79.7% | LOX IMVI melanoma 69.7% | SK-MEL-28 melanoma 116%
active: SK-MEL-5 melanoma -56.1%

CCc1ccccc1-n1[nH]c(C)c(C=N)c1=O
inactive: HCT-15 colon 98.3% | HT29 colon 114% | SNB-19 CNS 104% | U251 CNS 109% | PC-3 prostate 94.7% | SK-MEL-5 melanoma 104% | UACC-62 melanoma 101% | LOX IMVI melanoma 99.1% | SK-MEL-28 melanoma 110%

O=S(=O)(O)c1ccc2cc(O)ccc2c1
inactive: HCT-15 colon 112% | HT29 colon 103% | SNB-75 CNS 93.6% | SNB-19 CNS 109% | U251 CNS 98.7% | SK-MEL-5 melanoma 96.8% | UACC-62 melanoma 99.7% | LOX IMVI melanoma 104% | SK-MEL-28 melanoma 117%

CNc1ccc(O)cc1
inactive: HCT-15 colon 103% and 102% | HT29 colon 114% and 113% | SNB-19 CNS 102% and 98.3% | U251 CNS 101% and 99.3% | PC-3 prostate 102% and 100% | SK-MEL-5 melanoma 98.2% and 112% | UACC-62 melanoma 108% and 89.3% | LOX IMVI melanoma 101% and 93.9% | SK-MEL-28 melanoma 114% and 137%

C/C=C(/C(=O)NC(N)=O)C(C)C
inactive: HCT-15 colon 110% | HT29 colon 106% | SNB-75 CNS 120% | SNB-19 CNS 110% | U251 CNS 98.8% | SK-MEL-5 melanoma 115% | UACC-62 melanoma 110% | LOX IMVI melanoma 100% | SK-MEL-28 melanoma 117%

Nc1ccccc1SC1CC(=O)N(c2ccc(I)cc2)C1=O (stereo not drawn)
inactive: HCT-15 colon 88.5% | HT29 colon 93.3% | SNB-19 CNS 96% | U251 CNS 88.4% | PC-3 prostate 94.2% | SK-MEL-5 melanoma 87.9% | UACC-62 melanoma 82.7% | LOX IMVI melanoma 76.4% | SK-MEL-28 melanoma 90.8%

OCc1cccc(F)c1
inactive: HCT-15 colon 10.2% | HT29 colon 17.7% | SNB-75 CNS 102% | SNB-19 CNS 92.2% | U251 CNS 83.5% | SK-MEL-5 melanoma 92.6% | UACC-62 melanoma 84.7% | LOX IMVI melanoma 76.8% | SK-MEL-28 melanoma 116%

CC1CCC(=O)N1c1ccc(N)cc1 (stereo not drawn)
inactive: HCT-15 colon 108% | HT29 colon 96.6% | SNB-19 CNS 97.8% | U251 CNS 97.3% | PC-3 prostate 94.4% | SK-MEL-5 melanoma 98.9% | UACC-62 melanoma 100% | LOX IMVI melanoma 95.1% | SK-MEL-28 melanoma 107%

CC(=O)Nc1ccc2oc(=O)ccc2c1
inactive: HCT-15 colon 107% | HT29 colon 106% | SNB-19 CNS 102% | U251 CNS 108% | PC-3 prostate 100% | SK-MEL-5 melanoma 97.8% | UACC-62 melanoma 93.9% | LOX IMVI melanoma 99.7% | SK-MEL-28 melanoma 115%

S=c1ccc2ccccc2[nH]1
inactive: HCT-15 colon 102% and 113% | HT29 colon 96% and 100% | SNB-75 CNS 94.9% and 85.8% | SNB-19 CNS 99.3% and 96.6% | U251 CNS 96.7% and 98.1% | SK-MEL-5 melanoma 100% and 104% | UACC-62 melanoma 100% and 97.8% | LOX IMVI melanoma 102% and 103% | SK-MEL-28 melanoma 109% and 103%

N=c1sc2ccccc2n1CC(=O)O
inactive: HCT-15 colon 103% | HT29 colon 98% | SNB-19 CNS 101% | U251 CNS 91.8% | PC-3 prostate 92.7% | SK-MEL-5 melanoma 104% | UACC-62 melanoma 97.2% | LOX IMVI melanoma 98.7% | SK-MEL-28 melanoma 112%
